According to the supplement of paper PMC11732987, “Enantioselective OTUD7B fragment discovery through chemoproteomics screening and high-throughput optimisation” (Communications Chemistry, 2025):
Values without a mark were called inactive.

Tests used:
Assay in all cases: log2 ratio of Biotin-Ahx-Ub-VS probe labelling (fragment/DMSO); higher = less target engagement (more negative = stronger competition), active = hit call of the paper (q ≤ 0.05, log2 ratio ≤ -1)
Conditions in all cases: compound concentration: 200 uM; treatment time: 3 h
[1] = biological target: T1, OTUD6B (UniProt Q8N6M0)
T1 sequence (whole entry): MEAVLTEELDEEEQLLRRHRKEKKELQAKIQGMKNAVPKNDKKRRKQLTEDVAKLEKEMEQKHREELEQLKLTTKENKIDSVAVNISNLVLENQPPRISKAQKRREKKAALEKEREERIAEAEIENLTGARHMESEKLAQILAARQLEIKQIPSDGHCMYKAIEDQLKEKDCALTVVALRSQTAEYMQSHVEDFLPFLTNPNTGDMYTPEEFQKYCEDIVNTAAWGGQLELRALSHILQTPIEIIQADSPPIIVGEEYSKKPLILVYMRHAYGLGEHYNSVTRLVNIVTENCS
Procedure, shortened: (§1)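 Global-median-normalised Spectronaut label-free quantities were compared by unpaired t-test, and values are average log2 ratios of fragment over vehicle. Only proteins with ≥2 unique peptides were used. HEK293T lysate (495 µg per sample) was treated in triplicate with fragment at 200 µM or vehicle for 3 h and then with Biotin-Ahx-Ub-VS at 0.5 µM final for 1 h. Labelled DUBs were then NeutrAvidin-enriched, digested with LysC and trypsin, and run by diaPASEF LC-MS/MS.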

[2] = biological target: T2, OTUD7B (UniProt Q6GQQ9)
T2 sequence (whole entry): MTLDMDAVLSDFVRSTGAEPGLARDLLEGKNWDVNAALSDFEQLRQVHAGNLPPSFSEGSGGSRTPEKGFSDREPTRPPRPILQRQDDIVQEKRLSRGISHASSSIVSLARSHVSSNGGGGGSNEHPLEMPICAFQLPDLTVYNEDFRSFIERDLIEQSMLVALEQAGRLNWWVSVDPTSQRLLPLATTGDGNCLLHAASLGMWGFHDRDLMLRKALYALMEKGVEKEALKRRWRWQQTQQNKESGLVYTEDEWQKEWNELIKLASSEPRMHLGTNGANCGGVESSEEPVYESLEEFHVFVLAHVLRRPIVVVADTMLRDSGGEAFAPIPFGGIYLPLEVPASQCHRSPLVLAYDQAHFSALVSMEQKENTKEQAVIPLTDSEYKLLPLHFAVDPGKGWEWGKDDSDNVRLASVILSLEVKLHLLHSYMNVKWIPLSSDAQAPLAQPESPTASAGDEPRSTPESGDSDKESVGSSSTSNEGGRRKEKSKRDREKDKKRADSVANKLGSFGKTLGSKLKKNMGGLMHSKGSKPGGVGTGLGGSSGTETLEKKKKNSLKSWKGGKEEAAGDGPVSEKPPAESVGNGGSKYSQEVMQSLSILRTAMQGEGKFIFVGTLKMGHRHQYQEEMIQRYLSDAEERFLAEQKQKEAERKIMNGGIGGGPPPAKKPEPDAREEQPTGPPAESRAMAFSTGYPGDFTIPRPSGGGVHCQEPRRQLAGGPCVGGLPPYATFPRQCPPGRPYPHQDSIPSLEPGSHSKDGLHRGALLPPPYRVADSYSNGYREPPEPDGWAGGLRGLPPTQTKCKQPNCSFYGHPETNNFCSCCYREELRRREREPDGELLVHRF
Procedure, shortened: as §1

[3] = biological target: PRPF8 (UniProt Q6P2Q9)
Procedure, shortened: as §1

[4] = biological target: T3, PSMD7 (UniProt P51665)
T3 sequence (whole entry): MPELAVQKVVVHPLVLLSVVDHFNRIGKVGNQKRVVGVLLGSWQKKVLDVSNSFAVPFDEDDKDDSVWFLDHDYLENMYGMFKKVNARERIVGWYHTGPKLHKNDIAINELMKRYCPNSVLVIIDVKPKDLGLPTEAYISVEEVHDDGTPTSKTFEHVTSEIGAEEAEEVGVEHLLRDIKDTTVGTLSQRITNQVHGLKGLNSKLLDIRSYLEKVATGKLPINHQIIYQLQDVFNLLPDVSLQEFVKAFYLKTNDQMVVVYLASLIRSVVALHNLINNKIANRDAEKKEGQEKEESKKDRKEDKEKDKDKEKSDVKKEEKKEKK
Procedure, shortened: as §1

[5] = biological target: UCHL1 (UniProt P09936)
Procedure, shortened: as §1

[6] = biological target: T4, UCHL3 (UniProt P15374)
T4 sequence (whole entry): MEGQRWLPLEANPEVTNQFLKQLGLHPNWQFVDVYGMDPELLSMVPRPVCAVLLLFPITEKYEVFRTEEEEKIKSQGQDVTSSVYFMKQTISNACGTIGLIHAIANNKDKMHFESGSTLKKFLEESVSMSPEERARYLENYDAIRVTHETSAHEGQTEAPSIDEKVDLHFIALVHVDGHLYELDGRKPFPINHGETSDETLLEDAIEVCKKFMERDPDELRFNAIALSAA
Procedure, shortened: as §1

[7] = biological target: T5, UCHL5 (UniProt Q9Y5K5)
T5 sequence (whole entry): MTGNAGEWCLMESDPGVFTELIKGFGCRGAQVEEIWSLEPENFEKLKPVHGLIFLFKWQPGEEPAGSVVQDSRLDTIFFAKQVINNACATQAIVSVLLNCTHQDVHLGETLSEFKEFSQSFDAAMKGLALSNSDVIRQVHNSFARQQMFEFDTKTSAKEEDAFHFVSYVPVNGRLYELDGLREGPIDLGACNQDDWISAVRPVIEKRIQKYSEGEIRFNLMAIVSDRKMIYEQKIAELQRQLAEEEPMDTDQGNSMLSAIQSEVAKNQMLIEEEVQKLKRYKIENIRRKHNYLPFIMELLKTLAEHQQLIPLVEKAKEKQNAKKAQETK
Procedure, shortened: as §1

[8] = biological target: USP10 (UniProt Q14694)
Procedure, shortened: as §1

[9] = biological target: T6, USP15 (UniProt Q9Y4E8)
T6 sequence (whole entry): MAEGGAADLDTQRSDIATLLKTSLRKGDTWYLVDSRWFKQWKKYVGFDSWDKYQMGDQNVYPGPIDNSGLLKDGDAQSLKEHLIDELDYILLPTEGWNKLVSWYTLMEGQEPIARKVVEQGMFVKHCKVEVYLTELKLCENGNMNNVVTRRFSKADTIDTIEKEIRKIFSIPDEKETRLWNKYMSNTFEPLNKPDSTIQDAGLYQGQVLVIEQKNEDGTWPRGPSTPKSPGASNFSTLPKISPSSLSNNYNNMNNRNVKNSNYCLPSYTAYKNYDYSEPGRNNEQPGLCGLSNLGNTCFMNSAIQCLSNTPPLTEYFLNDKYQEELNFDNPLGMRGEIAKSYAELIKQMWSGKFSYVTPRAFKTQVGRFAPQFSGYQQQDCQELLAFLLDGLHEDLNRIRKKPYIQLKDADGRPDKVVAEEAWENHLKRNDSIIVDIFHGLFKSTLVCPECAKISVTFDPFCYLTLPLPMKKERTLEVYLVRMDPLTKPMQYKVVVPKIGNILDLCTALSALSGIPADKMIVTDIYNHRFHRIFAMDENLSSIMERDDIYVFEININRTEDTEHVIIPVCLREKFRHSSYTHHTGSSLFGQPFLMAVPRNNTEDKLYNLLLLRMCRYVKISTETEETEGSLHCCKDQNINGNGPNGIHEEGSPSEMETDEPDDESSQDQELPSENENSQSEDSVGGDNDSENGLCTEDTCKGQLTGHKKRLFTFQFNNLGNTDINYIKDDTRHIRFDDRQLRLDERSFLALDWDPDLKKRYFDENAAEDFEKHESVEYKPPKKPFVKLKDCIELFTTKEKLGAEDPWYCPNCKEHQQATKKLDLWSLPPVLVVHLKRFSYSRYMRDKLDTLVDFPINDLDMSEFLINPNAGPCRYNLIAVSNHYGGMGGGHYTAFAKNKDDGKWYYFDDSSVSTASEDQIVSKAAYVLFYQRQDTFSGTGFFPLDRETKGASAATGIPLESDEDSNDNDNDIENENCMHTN
Procedure, shortened: as §1

Chain of UCHL1 (P09936 whole entry, looked up): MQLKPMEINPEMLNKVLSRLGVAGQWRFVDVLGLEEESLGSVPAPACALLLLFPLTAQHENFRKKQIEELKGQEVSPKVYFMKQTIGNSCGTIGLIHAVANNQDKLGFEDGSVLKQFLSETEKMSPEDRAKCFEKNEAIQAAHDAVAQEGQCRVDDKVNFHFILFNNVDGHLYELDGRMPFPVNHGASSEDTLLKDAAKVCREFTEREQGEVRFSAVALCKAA
Chain of USP10 (Q14694 whole entry): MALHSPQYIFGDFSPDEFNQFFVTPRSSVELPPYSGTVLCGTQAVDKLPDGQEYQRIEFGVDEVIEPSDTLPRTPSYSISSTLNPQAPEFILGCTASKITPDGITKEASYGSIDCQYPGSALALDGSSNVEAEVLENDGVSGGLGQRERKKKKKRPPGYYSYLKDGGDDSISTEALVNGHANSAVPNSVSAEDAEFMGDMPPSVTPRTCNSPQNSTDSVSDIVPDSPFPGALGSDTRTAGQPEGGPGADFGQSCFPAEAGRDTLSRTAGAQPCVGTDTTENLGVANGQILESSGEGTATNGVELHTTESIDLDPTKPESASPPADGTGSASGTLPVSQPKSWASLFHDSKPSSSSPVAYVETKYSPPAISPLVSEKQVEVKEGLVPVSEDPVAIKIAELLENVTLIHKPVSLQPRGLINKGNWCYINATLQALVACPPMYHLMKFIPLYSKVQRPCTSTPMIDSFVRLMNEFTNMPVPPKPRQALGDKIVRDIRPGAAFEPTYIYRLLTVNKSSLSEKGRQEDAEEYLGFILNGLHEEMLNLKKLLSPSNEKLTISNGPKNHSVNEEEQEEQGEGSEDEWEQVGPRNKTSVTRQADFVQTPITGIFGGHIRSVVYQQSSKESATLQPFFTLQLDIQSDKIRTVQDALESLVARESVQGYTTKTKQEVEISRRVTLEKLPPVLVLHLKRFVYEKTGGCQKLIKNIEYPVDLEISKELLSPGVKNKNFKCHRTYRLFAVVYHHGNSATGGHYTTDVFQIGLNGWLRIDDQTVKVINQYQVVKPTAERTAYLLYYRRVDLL

For `CN1c2ccccc2C(NC(=O)CCl)CS1(=O)=O` (centres undefined), the “log2 ratio of Biotin-Ahx-Ub-VS probe labelling” value (“log2 ratio” for short) [1] was -0.0927, the “log2 ratio” value [2] was -2.41 (active) and the “log2 ratio” value [3] was 0.0667. For the same compound, the “log2 ratio” value [4] was -0.189, the “log2 ratio” value [5] was -1.69 (active) and the “log2 ratio” value [6] was 0.316. The “log2 ratio” value [7] was -0.387, the “log2 ratio” value [8] was 0.128 and the “log2 ratio” value [9] was -0.212.
